Substitutions are numbered along the chain they refer to.
Columns and labels:
Test in all cases: HT-SELEX; high values mean tight binding
Conditions in all cases: protein: recombinant; vector His6-GST; dsDNA, one strand shown
[1] = target: T1, SALL4 ZFC4 WT (HT-SELEX) (Mus musculus, UniProt Q8BX22 870-940)
T1 sequence: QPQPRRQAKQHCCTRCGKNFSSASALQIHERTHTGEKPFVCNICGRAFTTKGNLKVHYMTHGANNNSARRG
Outline: (§1)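 Residues 870–940 of mouse SALL4, forming zinc finger cluster 4, were expressed recombinantly, purified, and 1 µg was incubated with library DNA (1.5 µg first cycle, 200 ng later) in 100 µl of 10 mM Tris–HCl pH 7.5, 50 mM NaCl, poly(dI-dC) and DTT for 10 min at room temperature. Washed Ni2+ bead-captured complexes were PCR-amplified and reselected for up to 6 cycles in triplicate, and the products were sequenced on MiSeq and scanned for 6-mers. Binding signal is the fold change in each canonical k-mer's read fraction compared with the initial random library.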

[2] = target: T2, SALL4 ZFC4 R900W (HT-SELEX) (Mus musculus, UniProt Q8BX22 870-940, R900W)
T2 sequence: T1 sequence with R31W
Outline: as §1

[3] = target: T3, SALL4 ZFC4 G921D (HT-SELEX) (Mus musculus, UniProt Q8BX22 870-940, G921D)
T3 sequence: T1 sequence with G52D
Outline: as §1

| Sequence | binding signal [1] | binding signal [2] | binding signal [3] |
| --- | --- | --- | --- |
| AAGCGT | 0.524 ± 0.0507 fold-change vs cycle 0 | 0.607 ± 0.0218 fold-change vs cycle 0 | 0.726 ± 0.0141 fold-change vs cycle 0 |
| ACAATA | 2.09 ± 0.146 fold-change vs cycle 0 | 1.92 ± 0.0865 fold-change vs cycle 0 | 1.71 ± 0.156 fold-change vs cycle 0 |
| AAAGGA | 1.36 ± 0.0473 fold-change vs cycle 0 | 1.57 ± 0.109 fold-change vs cycle 0 | 1.44 ± 0.105 fold-change vs cycle 0 |
| CGAAAC | 0.59 ± 0.0153 fold-change vs cycle 0 | 0.676 ± 0.0229 fold-change vs cycle 0 | 0.748 ± 0.0402 fold-change vs cycle 0 |
| AAAACG | 0.821 ± 0.0591 fold-change vs cycle 0 | 0.931 ± 0.0404 fold-change vs cycle 0 | 0.972 ± 0.016 fold-change vs cycle 0 |
| AGTTTA | 1.89 ± 0.117 fold-change vs cycle 0 | 1.94 ± 0.143 fold-change vs cycle 0 | 1.72 ± 0.194 fold-change vs cycle 0 |
| CTCTGC | 0.35 ± 0.0408 fold-change vs cycle 0 | 0.396 ± 0.021 fold-change vs cycle 0 | 0.522 ± 0.0742 fold-change vs cycle 0 |
| CTCCCC | 0.313 ± 0.0129 fold-change vs cycle 0 | 0.36 ± 0.0359 fold-change vs cycle 0 | 0.456 ± 0.0544 fold-change vs cycle 0 |
| ATCTCC | 0.945 ± 0.0285 fold-change vs cycle 0 | 1.04 ± 0.0372 fold-change vs cycle 0 | 1.06 ± 0.0438 fold-change vs cycle 0 |
| ACATAC | 1.3 ± 0.0628 fold-change vs cycle 0 | 1.4 ± 0.0493 fold-change vs cycle 0 | 1.33 ± 0.0922 fold-change vs cycle 0 |
| AGTGAC | 0.776 ± 0.012 fold-change vs cycle 0 | 0.91 ± 0.0317 fold-change vs cycle 0 | 0.973 ± 0.0424 fold-change vs cycle 0 |
| GAGTTA | 1.47 ± 0.0406 fold-change vs cycle 0 | 1.52 ± 0.0183 fold-change vs cycle 0 | 1.45 ± 0.0562 fold-change vs cycle 0 |
| ATATTG | 2.19 ± 0.214 fold-change vs cycle 0 | 1.8 ± 0.105 fold-change vs cycle 0 | 1.69 ± 0.149 fold-change vs cycle 0 |
| CTCGAA | 0.675 ± 0.0333 fold-change vs cycle 0 | 0.763 ± 0.0367 fold-change vs cycle 0 | 0.838 ± 0.0207 fold-change vs cycle 0 |
| CGAGAC | 0.365 ± 0.0341 fold-change vs cycle 0 | 0.454 ± 0.0153 fold-change vs cycle 0 | 0.565 ± 0.0671 fold-change vs cycle 0 |
| CAGGTC | 0.406 ± 0.041 fold-change vs cycle 0 | 0.487 ± 0.0258 fold-change vs cycle 0 | 0.603 ± 0.0536 fold-change vs cycle 0 |
| AGTACA | 1.29 ± 0.0355 fold-change vs cycle 0 | 1.43 ± 0.0834 fold-change vs cycle 0 | 1.35 ± 0.0882 fold-change vs cycle 0 |
| GCTTCC | 0.35 ± 0.00821 fold-change vs cycle 0 | 0.454 ± 0.0368 fold-change vs cycle 0 | 0.567 ± 0.0502 fold-change vs cycle 0 |
| GATGAA | 1.45 ± 0.0431 fold-change vs cycle 0 | 1.54 ± 0.0399 fold-change vs cycle 0 | 1.43 ± 0.0787 fold-change vs cycle 0 |
| CTCGTA | 0.764 ± 0.033 fold-change vs cycle 0 | 0.867 ± 0.0258 fold-change vs cycle 0 | 0.901 ± 0.00732 fold-change vs cycle 0 |

| Sequence | binding signal [1] | binding signal [2] | binding signal [3] |
| --- | --- | --- | --- |
| AGGATC | 0.876 ± 0.0353 fold-change vs cycle 0 | 1.01 ± 0.0497 fold-change vs cycle 0 | 1.07 ± 0.0215 fold-change vs cycle 0 |
| CTATAA | 2.19 ± 0.104 fold-change vs cycle 0 | 1.95 ± 0.0822 fold-change vs cycle 0 | 1.74 ± 0.119 fold-change vs cycle 0 |
| CTCATC | 0.898 ± 0.0192 fold-change vs cycle 0 | 1.04 ± 0.0368 fold-change vs cycle 0 | 1.06 ± 0.0243 fold-change vs cycle 0 |
| CCGTTA | 0.746 ± 0.0254 fold-change vs cycle 0 | 0.832 ± 0.0409 fold-change vs cycle 0 | 0.854 ± 0.0323 fold-change vs cycle 0 |
| ATCCAG | 0.851 ± 0.0326 fold-change vs cycle 0 | 0.955 ± 0.027 fold-change vs cycle 0 | 0.988 ± 0.0337 fold-change vs cycle 0 |
| CACTTC | 0.777 ± 0.0329 fold-change vs cycle 0 | 0.925 ± 0.0515 fold-change vs cycle 0 | 0.946 ± 0.0498 fold-change vs cycle 0 |
| GGCAAA | 0.399 ± 0.0111 fold-change vs cycle 0 | 0.457 ± 0.0213 fold-change vs cycle 0 | 0.604 ± 0.0748 fold-change vs cycle 0 |
| ATGCTA | 1.28 ± 0.0551 fold-change vs cycle 0 | 1.34 ± 0.0761 fold-change vs cycle 0 | 1.31 ± 0.0688 fold-change vs cycle 0 |
| GACTTA | 1.27 ± 0.0397 fold-change vs cycle 0 | 1.4 ± 0.0678 fold-change vs cycle 0 | 1.33 ± 0.102 fold-change vs cycle 0 |
| ATCCTC | 0.944 ± 0.0401 fold-change vs cycle 0 | 1.06 ± 0.0699 fold-change vs cycle 0 | 1.09 ± 0.0423 fold-change vs cycle 0 |
| ATTTTC | 1.99 ± 0.115 fold-change vs cycle 0 | 1.68 ± 0.0202 fold-change vs cycle 0 | 1.56 ± 0.0749 fold-change vs cycle 0 |
| CCGAAG | 0.38 ± 0.0225 fold-change vs cycle 0 | 0.441 ± 0.0244 fold-change vs cycle 0 | 0.553 ± 0.046 fold-change vs cycle 0 |
| TCCAAA | 1.1 ± 0.0395 fold-change vs cycle 0 | 1.19 ± 0.0233 fold-change vs cycle 0 | 1.17 ± 0.00926 fold-change vs cycle 0 |
| GCATGA | 0.7 ± 0.0187 fold-change vs cycle 0 | 0.753 ± 0.0226 fold-change vs cycle 0 | 0.824 ± 0.0395 fold-change vs cycle 0 |
| AACAGC | 0.555 ± 0.024 fold-change vs cycle 0 | 0.644 ± 0.0188 fold-change vs cycle 0 | 0.761 ± 0.0273 fold-change vs cycle 0 |
| AGTACG | 0.724 ± 0.0595 fold-change vs cycle 0 | 0.83 ± 0.0465 fold-change vs cycle 0 | 0.871 ± 0.0406 fold-change vs cycle 0 |
| GTGTCA | 0.688 ± 0.0282 fold-change vs cycle 0 | 0.805 ± 0.0104 fold-change vs cycle 0 | 0.881 ± 0.0197 fold-change vs cycle 0 |
| CTTCAA | 1.25 ± 0.0505 fold-change vs cycle 0 | 1.41 ± 0.0826 fold-change vs cycle 0 | 1.33 ± 0.122 fold-change vs cycle 0 |
| AGCAAT | 1.19 ± 0.0605 fold-change vs cycle 0 | 1.21 ± 0.0474 fold-change vs cycle 0 | 1.25 ± 0.111 fold-change vs cycle 0 |
| ACTCCC | 0.553 ± 0.0252 fold-change vs cycle 0 | 0.612 ± 0.0294 fold-change vs cycle 0 | 0.716 ± 0.0322 fold-change vs cycle 0 |

| Sequence | binding signal [1] | binding signal [2] | binding signal [3] |
| --- | --- | --- | --- |
| AAAAAC | 1.45 ± 0.0971 fold-change vs cycle 0 | 1.49 ± 0.0832 fold-change vs cycle 0 | 1.42 ± 0.0693 fold-change vs cycle 0 |
| ATCCTA | 1.48 ± 0.0397 fold-change vs cycle 0 | 1.6 ± 0.0899 fold-change vs cycle 0 | 1.46 ± 0.117 fold-change vs cycle 0 |
| AAGTTG | 1.18 ± 0.062 fold-change vs cycle 0 | 1.32 ± 0.0296 fold-change vs cycle 0 | 1.29 ± 0.0737 fold-change vs cycle 0 |
| AGTGAG | 0.933 ± 0.017 fold-change vs cycle 0 | 1.03 ± 0.0394 fold-change vs cycle 0 | 1.05 ± 0.0473 fold-change vs cycle 0 |
| TAGTCA | 1.26 ± 0.0279 fold-change vs cycle 0 | 1.4 ± 0.0422 fold-change vs cycle 0 | 1.34 ± 0.0704 fold-change vs cycle 0 |
| CCCTAG | 0.516 ± 0.0342 fold-change vs cycle 0 | 0.601 ± 0.0265 fold-change vs cycle 0 | 0.667 ± 0.029 fold-change vs cycle 0 |
| TTATAA | 4.21 ± 0.59 fold-change vs cycle 0 | 2.77 ± 0.289 fold-change vs cycle 0 | 2.3 ± 0.394 fold-change vs cycle 0 |
| CTGTCA | 0.753 ± 0.03 fold-change vs cycle 0 | 0.862 ± 0.0445 fold-change vs cycle 0 | 0.932 ± 0.0438 fold-change vs cycle 0 |
| AGGCAG | 0.306 ± 0.00652 fold-change vs cycle 0 | 0.366 ± 0.0295 fold-change vs cycle 0 | 0.484 ± 0.0834 fold-change vs cycle 0 |
| CATACG | 0.727 ± 0.0223 fold-change vs cycle 0 | 0.792 ± 0.0487 fold-change vs cycle 0 | 0.858 ± 0.0517 fold-change vs cycle 0 |
| CGACAA | 0.4483 ± 0.00206 fold-change vs cycle 0 | 0.523 ± 0.0149 fold-change vs cycle 0 | 0.653 ± 0.0169 fold-change vs cycle 0 |
| CAATTA | 1.91 ± 0.128 fold-change vs cycle 0 | 1.83 ± 0.147 fold-change vs cycle 0 | 1.71 ± 0.164 fold-change vs cycle 0 |
| CGTGAC | 0.379 ± 0.0323 fold-change vs cycle 0 | 0.463 ± 0.0197 fold-change vs cycle 0 | 0.556 ± 0.043 fold-change vs cycle 0 |
| AACAGA | 1.28 ± 0.057 fold-change vs cycle 0 | 1.41 ± 0.0434 fold-change vs cycle 0 | 1.35 ± 0.0868 fold-change vs cycle 0 |
| AAGGGG | 0.527 ± 0.0535 fold-change vs cycle 0 | 0.628 ± 0.0342 fold-change vs cycle 0 | 0.657 ± 0.0321 fold-change vs cycle 0 |
| TAGAGA | 1.42 ± 0.0253 fold-change vs cycle 0 | 1.54 ± 0.113 fold-change vs cycle 0 | 1.48 ± 0.0729 fold-change vs cycle 0 |
| ACTAGC | 0.648 ± 0.0227 fold-change vs cycle 0 | 0.764 ± 0.0235 fold-change vs cycle 0 | 0.825 ± 0.0195 fold-change vs cycle 0 |
| ACGAGA | 0.811 ± 0.0345 fold-change vs cycle 0 | 0.922 ± 0.0447 fold-change vs cycle 0 | 0.957 ± 0.0409 fold-change vs cycle 0 |
| AGATCA | 1.29 ± 0.0762 fold-change vs cycle 0 | 1.44 ± 0.0715 fold-change vs cycle 0 | 1.46 ± 0.0921 fold-change vs cycle 0 |
| TTCAAA | 1.81 ± 0.113 fold-change vs cycle 0 | 1.83 ± 0.0928 fold-change vs cycle 0 | 1.66 ± 0.161 fold-change vs cycle 0 |
